These results are taken from ChEMBL document CHEMBL1961873, “Compounds: GSK PKIS; Assays: Nanosyn kinase panel” (2012).

For test [1], the target named is Tyrosine-protein kinase Fyn (Homo sapiens) (UniProt P06241). The following applies: at 1 µM.
The target of test [2] is Tyrosine-protein kinase HCK (Homo sapiens) (UniProt P08631). Particulars: at 0.1 µM.
Test [3] has the same target. The following applies: at 1 µM.
Test [4] deals with Insulin-like growth factor 1 receptor (Homo sapiens) (UniProt P08069). Particulars: at 0.1 µM.
Test [5] has the same target. The following applies: at 1 µM.
The target of test [6] is Insulin receptor (Homo sapiens) (UniProt P06213). The following applies: at 0.1 µM.
Test [7] has the same target. Particulars: at 1 µM.
Test [8] concerns the target Insulin receptor-related protein (Homo sapiens) (UniProt P14616). The following applies: at 0.1 µM.
For test [9] the target is unchanged. The following applies: at 1 µM.
Test [10] addresses T1, Tyrosine-protein kinase ITK/TSK (Homo sapiens) (UniProt Q08881).
T1 sequence (whole entry): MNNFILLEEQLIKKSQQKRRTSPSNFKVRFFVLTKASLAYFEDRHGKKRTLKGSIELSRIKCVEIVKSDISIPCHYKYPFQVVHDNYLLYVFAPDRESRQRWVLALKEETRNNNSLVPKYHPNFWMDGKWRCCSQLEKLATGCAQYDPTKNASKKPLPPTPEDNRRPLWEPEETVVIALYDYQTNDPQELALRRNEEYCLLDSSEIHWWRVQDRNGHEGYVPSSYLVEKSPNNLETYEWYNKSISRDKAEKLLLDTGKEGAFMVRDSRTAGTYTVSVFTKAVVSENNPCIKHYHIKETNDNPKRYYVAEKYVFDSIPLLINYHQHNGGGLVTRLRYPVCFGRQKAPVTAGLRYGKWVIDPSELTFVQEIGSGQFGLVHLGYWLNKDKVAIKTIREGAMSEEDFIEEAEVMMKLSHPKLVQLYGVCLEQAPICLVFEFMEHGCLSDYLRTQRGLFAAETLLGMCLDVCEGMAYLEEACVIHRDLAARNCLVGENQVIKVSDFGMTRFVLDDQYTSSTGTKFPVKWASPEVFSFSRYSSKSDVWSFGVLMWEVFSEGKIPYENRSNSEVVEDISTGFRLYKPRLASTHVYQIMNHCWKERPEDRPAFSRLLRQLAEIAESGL
Particulars: at 0.1 µM.

Test [11] concerns the target T1, Tyrosine-protein kinase ITK/TSK (Homo sapiens). Particulars: at 1 µM.
Test [12] deals with Tyrosine-protein kinase JAK1 (Homo sapiens) (UniProt P23458). Particulars: at 0.1 µM.
Test [13] has the same target. The following applies: at 1 µM.
Test [14] has as its target Tyrosine-protein kinase JAK2 (Homo sapiens) (UniProt O60674). Particulars: at 0.1 µM.
Test [15] has the same target. The following applies: at 1 µM.
Test [16] addresses T2, Tyrosine-protein kinase JAK3 (Homo sapiens) (UniProt P52333).
T2 sequence (whole entry): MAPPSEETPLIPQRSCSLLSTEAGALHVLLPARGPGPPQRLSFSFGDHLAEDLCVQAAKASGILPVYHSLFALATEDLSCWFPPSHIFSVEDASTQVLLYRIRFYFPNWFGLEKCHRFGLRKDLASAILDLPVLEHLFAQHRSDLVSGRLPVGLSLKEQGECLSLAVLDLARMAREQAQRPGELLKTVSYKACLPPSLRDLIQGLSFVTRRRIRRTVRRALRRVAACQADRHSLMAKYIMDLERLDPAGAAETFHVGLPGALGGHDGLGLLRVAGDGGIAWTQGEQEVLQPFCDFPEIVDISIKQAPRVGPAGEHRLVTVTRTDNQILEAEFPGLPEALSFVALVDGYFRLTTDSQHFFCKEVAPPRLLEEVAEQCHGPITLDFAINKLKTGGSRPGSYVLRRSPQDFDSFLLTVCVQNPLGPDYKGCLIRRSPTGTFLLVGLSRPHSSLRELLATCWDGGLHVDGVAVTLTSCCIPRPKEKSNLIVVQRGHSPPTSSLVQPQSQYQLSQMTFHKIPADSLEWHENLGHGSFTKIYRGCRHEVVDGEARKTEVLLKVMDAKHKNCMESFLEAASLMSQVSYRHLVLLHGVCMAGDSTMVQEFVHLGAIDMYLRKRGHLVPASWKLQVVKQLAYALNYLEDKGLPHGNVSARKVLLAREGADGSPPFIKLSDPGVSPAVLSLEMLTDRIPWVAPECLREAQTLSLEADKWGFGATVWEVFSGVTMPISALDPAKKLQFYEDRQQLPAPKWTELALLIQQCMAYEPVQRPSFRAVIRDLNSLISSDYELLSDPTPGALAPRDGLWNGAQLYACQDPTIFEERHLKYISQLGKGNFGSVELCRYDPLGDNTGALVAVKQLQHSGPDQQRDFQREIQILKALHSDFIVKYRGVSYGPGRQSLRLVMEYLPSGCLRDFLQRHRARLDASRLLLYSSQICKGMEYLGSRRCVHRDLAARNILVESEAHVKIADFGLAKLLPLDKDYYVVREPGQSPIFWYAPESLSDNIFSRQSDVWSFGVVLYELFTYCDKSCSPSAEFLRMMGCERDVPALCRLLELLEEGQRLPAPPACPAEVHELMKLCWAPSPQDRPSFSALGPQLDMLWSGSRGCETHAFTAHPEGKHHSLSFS
Particulars: at 0.1 µM.

In test [17] the target is T2, Tyrosine-protein kinase JAK3 (Homo sapiens). The following applies: at 1 µM.
Test [18] concerns the target Vascular endothelial growth factor receptor 2 (Homo sapiens) (UniProt P35968). Particulars: at 0.1 µM.
Test [19] shares this target. The following applies: at 1 µM.
Test [20] has as its target Mast/stem cell growth factor receptor Kit (Homo sapiens) (UniProt P10721). The following applies: at 0.1 µM.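 Note: values are mean inhibition of KIT, from the GSK PKIS dataset.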

Sequence of Insulin receptor-related protein (Homo sapiens) (P14616 27-742 limits assumed): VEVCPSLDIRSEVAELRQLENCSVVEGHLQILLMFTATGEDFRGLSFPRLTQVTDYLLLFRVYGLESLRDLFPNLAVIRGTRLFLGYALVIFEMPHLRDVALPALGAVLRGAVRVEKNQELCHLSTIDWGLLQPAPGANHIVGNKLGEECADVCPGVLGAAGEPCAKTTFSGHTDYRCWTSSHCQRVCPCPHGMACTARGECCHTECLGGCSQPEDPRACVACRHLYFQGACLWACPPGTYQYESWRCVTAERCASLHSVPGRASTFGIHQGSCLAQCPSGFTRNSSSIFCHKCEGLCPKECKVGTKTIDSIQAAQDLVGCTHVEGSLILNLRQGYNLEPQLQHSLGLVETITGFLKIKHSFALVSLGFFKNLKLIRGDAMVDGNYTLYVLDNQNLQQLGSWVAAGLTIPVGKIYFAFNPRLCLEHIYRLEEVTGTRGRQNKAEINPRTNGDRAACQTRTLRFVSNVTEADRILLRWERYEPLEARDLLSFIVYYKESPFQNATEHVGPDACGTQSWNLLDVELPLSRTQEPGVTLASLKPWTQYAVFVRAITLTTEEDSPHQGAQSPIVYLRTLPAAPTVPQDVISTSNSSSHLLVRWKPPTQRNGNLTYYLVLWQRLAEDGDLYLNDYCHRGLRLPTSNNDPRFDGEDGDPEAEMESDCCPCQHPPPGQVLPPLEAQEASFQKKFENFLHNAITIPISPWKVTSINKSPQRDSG
Sequence of Insulin receptor-related protein (Homo sapiens) (P14616 747-1297 limits assumed): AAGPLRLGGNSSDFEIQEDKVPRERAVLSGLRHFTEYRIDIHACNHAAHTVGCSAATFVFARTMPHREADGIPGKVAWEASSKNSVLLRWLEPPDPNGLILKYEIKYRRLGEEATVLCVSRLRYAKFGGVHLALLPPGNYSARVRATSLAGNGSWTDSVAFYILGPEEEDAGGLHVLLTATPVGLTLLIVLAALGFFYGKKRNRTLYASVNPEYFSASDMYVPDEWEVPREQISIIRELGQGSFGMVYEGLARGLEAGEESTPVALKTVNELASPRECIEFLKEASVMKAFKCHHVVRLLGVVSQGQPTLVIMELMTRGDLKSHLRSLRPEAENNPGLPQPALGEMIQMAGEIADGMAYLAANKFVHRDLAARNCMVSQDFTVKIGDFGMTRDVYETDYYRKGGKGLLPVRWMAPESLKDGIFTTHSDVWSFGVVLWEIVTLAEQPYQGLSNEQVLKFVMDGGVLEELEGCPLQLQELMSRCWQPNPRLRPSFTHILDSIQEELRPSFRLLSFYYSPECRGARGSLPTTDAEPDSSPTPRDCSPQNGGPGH
Sequence of Insulin receptor (Homo sapiens) (P06213 28-758 limits assumed): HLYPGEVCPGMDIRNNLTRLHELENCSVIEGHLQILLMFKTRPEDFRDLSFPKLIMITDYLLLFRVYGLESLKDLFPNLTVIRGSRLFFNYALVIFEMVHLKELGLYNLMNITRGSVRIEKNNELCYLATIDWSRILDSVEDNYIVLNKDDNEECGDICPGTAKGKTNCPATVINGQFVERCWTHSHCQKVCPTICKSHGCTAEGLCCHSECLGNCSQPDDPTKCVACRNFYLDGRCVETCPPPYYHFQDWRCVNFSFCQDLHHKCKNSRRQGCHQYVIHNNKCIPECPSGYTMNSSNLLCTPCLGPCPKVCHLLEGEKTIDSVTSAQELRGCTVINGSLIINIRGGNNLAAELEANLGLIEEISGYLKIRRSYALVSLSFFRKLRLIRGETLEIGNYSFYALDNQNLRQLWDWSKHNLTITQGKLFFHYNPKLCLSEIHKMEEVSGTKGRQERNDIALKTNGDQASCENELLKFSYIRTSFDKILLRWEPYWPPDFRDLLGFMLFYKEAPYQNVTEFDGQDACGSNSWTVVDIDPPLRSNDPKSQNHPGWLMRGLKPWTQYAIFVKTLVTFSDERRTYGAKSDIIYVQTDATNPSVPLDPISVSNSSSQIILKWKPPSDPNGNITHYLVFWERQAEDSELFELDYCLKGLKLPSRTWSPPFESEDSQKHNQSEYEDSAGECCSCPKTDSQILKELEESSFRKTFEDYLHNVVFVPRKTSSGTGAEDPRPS
Sequence of Insulin receptor (Homo sapiens) (P06213 763-1382 limits assumed): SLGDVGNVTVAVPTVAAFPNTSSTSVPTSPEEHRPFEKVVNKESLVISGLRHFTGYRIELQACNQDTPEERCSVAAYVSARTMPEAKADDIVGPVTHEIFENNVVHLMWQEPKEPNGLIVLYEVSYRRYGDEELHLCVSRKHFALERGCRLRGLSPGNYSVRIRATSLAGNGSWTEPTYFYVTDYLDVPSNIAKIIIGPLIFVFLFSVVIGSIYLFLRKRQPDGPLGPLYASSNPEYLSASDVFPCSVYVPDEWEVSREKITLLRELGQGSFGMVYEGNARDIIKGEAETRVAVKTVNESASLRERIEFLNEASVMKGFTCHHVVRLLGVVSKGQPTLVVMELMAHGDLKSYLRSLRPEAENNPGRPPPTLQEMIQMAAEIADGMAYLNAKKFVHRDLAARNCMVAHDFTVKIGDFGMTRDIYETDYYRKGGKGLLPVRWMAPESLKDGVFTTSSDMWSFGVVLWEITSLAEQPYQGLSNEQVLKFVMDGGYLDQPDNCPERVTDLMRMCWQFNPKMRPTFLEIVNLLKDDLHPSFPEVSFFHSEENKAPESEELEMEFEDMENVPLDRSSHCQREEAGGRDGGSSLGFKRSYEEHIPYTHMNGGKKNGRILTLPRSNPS
Sequence of Vascular endothelial growth factor receptor 2 (Homo sapiens) (P35968 whole entry): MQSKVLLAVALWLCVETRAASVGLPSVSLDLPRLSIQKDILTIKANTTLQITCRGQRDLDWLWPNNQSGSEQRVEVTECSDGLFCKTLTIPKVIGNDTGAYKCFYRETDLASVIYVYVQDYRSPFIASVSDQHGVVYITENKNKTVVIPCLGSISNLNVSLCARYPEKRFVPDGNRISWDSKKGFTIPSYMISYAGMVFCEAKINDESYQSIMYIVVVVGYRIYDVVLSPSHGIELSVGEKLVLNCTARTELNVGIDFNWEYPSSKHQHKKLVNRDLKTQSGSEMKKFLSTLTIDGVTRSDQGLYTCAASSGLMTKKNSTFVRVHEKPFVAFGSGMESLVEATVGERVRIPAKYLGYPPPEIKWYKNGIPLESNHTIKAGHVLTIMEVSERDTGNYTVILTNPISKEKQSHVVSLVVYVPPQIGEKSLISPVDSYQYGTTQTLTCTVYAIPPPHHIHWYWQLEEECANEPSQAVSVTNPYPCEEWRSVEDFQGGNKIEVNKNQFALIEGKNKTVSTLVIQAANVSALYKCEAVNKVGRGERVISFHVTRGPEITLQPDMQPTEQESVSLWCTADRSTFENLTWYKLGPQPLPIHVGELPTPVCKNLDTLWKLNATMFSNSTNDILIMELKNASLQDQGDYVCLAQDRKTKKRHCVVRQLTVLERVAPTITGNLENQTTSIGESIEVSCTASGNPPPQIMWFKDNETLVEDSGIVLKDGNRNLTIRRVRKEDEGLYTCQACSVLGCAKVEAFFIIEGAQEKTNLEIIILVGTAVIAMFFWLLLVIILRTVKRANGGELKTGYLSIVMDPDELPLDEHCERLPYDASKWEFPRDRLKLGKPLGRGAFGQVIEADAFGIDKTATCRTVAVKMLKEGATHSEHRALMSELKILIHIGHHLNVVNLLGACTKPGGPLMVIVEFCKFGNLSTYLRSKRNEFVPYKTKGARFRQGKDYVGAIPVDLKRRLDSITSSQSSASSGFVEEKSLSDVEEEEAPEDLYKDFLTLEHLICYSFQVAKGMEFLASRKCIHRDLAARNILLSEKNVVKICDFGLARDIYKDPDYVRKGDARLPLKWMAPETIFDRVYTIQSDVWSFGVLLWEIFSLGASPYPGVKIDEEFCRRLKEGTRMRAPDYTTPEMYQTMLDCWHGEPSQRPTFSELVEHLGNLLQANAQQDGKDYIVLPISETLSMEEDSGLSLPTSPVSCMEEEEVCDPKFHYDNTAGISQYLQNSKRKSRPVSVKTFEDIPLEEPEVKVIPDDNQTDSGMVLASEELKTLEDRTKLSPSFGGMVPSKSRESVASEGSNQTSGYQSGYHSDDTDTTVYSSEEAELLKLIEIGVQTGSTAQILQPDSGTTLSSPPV
Sequence of Tyrosine-protein kinase HCK (Homo sapiens) (P08631 2-526 limits assumed): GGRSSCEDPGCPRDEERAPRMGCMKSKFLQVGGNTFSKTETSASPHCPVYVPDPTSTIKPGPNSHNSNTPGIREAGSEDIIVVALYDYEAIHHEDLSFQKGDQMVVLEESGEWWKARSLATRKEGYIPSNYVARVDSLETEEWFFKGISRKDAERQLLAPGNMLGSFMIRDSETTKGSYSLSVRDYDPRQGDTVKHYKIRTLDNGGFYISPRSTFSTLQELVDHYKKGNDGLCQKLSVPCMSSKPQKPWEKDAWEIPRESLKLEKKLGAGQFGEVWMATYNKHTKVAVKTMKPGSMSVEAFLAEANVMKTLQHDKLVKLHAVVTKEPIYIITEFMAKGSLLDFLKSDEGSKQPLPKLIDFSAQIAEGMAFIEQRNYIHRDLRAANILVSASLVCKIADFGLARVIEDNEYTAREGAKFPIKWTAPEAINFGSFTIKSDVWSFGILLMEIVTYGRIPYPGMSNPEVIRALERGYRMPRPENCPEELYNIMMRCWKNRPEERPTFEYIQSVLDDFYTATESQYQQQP
Sequence of Tyrosine-protein kinase Fyn (Homo sapiens) (P06241 2-537 limits assumed): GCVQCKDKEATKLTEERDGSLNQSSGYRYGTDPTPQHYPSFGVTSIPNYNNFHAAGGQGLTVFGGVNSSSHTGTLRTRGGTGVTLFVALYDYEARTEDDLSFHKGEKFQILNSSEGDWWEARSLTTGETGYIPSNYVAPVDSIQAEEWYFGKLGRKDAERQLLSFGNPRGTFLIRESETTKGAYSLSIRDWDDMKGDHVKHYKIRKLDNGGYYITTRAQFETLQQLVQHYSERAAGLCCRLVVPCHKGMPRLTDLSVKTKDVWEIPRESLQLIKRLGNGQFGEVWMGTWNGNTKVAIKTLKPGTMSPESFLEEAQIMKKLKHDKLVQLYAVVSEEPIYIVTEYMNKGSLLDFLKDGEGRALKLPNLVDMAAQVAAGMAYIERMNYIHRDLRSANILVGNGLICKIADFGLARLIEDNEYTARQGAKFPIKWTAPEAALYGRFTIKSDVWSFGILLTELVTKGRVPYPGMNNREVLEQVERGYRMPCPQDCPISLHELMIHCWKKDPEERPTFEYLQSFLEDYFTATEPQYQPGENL

Usually inhibition stands for the relative decrease from the control value, in per cent. Take `CCOc1ccc2c(-c3ccnc(Nc4cccc(C(F)(F)F)c4)n3)cnn2n1`: the inhibition was 4.94% in [1]; 4.28% in test [2]; 6.8% in test [3]; -0.5% in test [4]; 1.57% in test [5]; 0.36% in [6]. Besides, the inhibition in [7] was determined as 1.46%; in test [8], 0.63%; in test [9], 1%; in test [10] it was 0.45%; in [11] it was 4.47%; in test [12], 1.9%. In addition, the inhibition in [13] was 5.28%; in [14] it was 0.91%; in test [15] it was 0.53%; in [16] it was -1.95%; in test [17], -0.21%; in test [18], 4.26%. The inhibition was determined as 7.57% in [19] and 3.18% in test [20].

As to `NC(=O)c1sc(-n2cnc3ccc(C(F)(F)F)cc32)cc1OCc1ccccc1Br`, the inhibition was found to be 4.41% in [1]; 5.59% in test [2]; 5.95% in test [3]; 3.3% in test [4]; 1.19% in test [5]; 4.46% in [6]. For the same molecule, the inhibition in [7] is 5.5%; in [8], 1.61%; in test [9], 0.64%; in [10] it was 1.03%; in [11], -0.19%; in test [12] it was 3.49%. Further, the inhibition in test [13] was 10.6%; in [14], 1.84%; in test [15], 3.26%; in test [16] it was -1.41%; in test [17], 0.92%; in [18] it was 6.34%. The results for the inhibition in test [19] and in [20] were 7.31% and 5.23%, respectively.

Consider `COC(=O)Nc1nc2ccc(Oc3ccc(NC(=O)Nc4cccc(Cl)c4)cc3)cc2[nH]1`, for which the inhibition is 2.41% in [1]; 3.38% in test [2]; 2.91% in [3]; 3.52% in test [4]; 2.1% in test [5]; -1.15% in test [6]. The inhibition in [7] is 0.68%; in test [8] it was -1.26%; in [9], -0.57%; in test [10], 0.74%; in test [11], 0.42%; in test [12] it was 0.77%. For the same molecule, the inhibition is 4.07% in [13]; 0.38% in test [14]; -0.26% in test [15]; -0.87% in test [16]; -0.3% in test [17]; 32.4% in [18]. The values for the inhibition in test [19] and in test [20] were 62.5% and 72.9%, respectively.

Take `CC(=O)NCc1cccc(C#Cc2cncnc2Nc2ccc(OCc3cccc(F)c3)c(Cl)c2)c1`: the inhibition in [1] came to 3.27%; in test [2], 2.8%; in test [3] it was 2.97%; in [4], 0.82%; in test [5] it was 1.07%; in test [6] it was 2.9%. In addition, the inhibition in [7] was 0.68%; in [8] it was -0.93%; in test [9] it was -0.28%; in test [10], 0.36%; in test [11], 0.81%; in test [12] it was 0.65%. Further, the inhibition is 4.76% in test [13]; -0.2% in test [14]; -3% in [15]; -0.21% in test [16]; 4.46% in test [17]; 0.67% in [18]. For the same molecule, the inhibition in test [19] is 8.91%; in [20], -1.01%.

Regarding `N#Cc1c(NC(=O)CN2CCOCC2)sc2c1CCCC2`, the inhibition in [1] came to 8.48%; in [2], 2.96%; in test [3] it was 8.43%; in test [4], 4.81%; in test [5], 5.33%; in [6], 13.2%. For the same molecule, the inhibition in test [7] worked out at 8.64%; in [8] it was 3.54%; in [9] it was 3.5%; in [10] it was 1.1%; in test [11], 3.52%; in test [12], 2.38%. Besides, the inhibition in test [13] was 9.38%; in test [14], 2.3%; in [15], 3.35%; in test [16], -0.09%; in [17], 1.28%; in test [18], 4.13%. Also, the inhibition stood at 6.56% in test [19] and 6.21% in test [20].

Turning to `CCn1c(-c2nonc2N)nc2c(C#CC(C)(C)O)nc(OC[C@H](N)c3ccccc3)cc21`, the inhibition in test [1] turned out to be 4.61%; in test [2], 2.17%; in test [3] it was 9.34%; in test [4], 6.38%; in test [5] it was 2.6%; in test [6], 7.87%. For the same molecule, the inhibition in test [7] stood at 1.38%; in test [8], 0.82%; in [9] it was 2.71%; in [10] it was 2.08%; in [11], 1.49%; in [12], 1.86%. Further, the inhibition was -0.29% in test [13]; -0.06% in test [14]; 1.71% in [15]; -2% in test [16]; -0.34% in test [17]; 59.6% in test [18]. Further, the inhibition in test [19] worked out at 96.1%; in test [20] it was 3.94%.

In the case of `COc1ccc(CNC(=O)c2ccc(-c3cc(-c4nnc(C)o4)ccc3C)cc2)cc1`, the inhibition in [1] is 2.79%; in test [2], 5.56%; in test [3], 4.62%; in test [4], -2.65%; in [5], 0.47%; in test [6] it was 0.9%. The inhibition in test [7] was found to be 0.55%; in test [8], 0.27%; in test [9], 0.52%; in test [10], 2.25%; in test [11], 2.72%; in test [12], 7.51%. Moreover, the inhibition in test [13] turned out to be 19.9%; in test [14], 1.15%; in test [15] it was 1.48%; in test [16], 1.7%; in test [17] it was 3%; in test [18], 5.17%. For the same molecule, the values for the inhibition in test [19] and in test [20] were 9.11% and 2.42%, respectively.
